Data published in PubChem BioAssay AID1159580 (chemical genetic matrix, 2015).
Screen size: about 5,500 compounds; about 2,000 (36%) were called active. Inconclusive results (about 18%) are left out. Rule as the data show it: active = normalized growth mostly below about 0.91 (no sharp cut-off); inconclusive = no clear call, values can overlap the other calls; inactive = mostly above about 0.92. This is one part of the list.

Assay: chemical genetic growth profiling, strain panel (AID 1159580);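 also: tested at 20 µM; growth read once vehicle control cultures reached saturation at 30 °C; 1 = growth at the plate median or of vehicle wells; lower values mean less growth of the strain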
Conditions: S. cerevisiae deletion strains, growth OD
[1] = locus YHR030C, strain SLT2, active compounds read low

Measured: normalized growth

Cc1c(Nc2ncccc2C(=O)O)cccc1C(F)(F)F
inactive: locus YAL021C, strain ccr4, active compounds read low 0.937 | locus YAL026C, strain drs2, active compounds read low 0.979 | locus YAL030W, strain snc1, active compounds read low 0.981 | locus YBL061C, strain skt5, active compounds read low 0.981 | locus YBR009C, strain hhf1, active compounds read low 0.967 | locus YBR023C, strain chs3, active compounds read low 0.99 | locus YBR171W, strain sec66, active compounds read low 0.969 | locus YBR231C, strain swc5, active compounds read low 1.01 | locus YBR279W, strain paf1, active compounds read low 0.987 | locus YCL011C, strain gbp2, active compounds read low 0.979 | locus YCL016C, strain dcc1, active compounds read low 0.975 | locus YCL069W, strain vba3, active compounds read low 0.985 | locus YCR088W, strain abp1, active compounds read low 0.979 | locus YDL005C, strain med2, active compounds read low 0.986 | locus YDL040C, strain nat1, active compounds read low 0.981 | locus YDR001C, strain nth1, active compounds read low 0.964 | locus YDR069C, strain doa4, active compounds read low 0.966 | locus YDR137W, strain rgp1, active compounds read low 0.979 | locus YDR159W, strain sac3, active compounds read low 0.999 | locus YDR195W, strain ref2 0.955 | locus YDR297W, strain sur2, active compounds read low 0.996 | locus YDR334W, strain swr1, active compounds read low 0.961 | locus YDR335W, strain msn5, active compounds read low 0.983 | locus YDR392W, strain spt3, active compounds read low 1 | locus YEL003W, strain gim4, active compounds read low 0.974 | locus YEL037C, strain rad23, active compounds read low 0.989 | locus YEL061C, strain CIN8 (second series), active compounds read low 0.981 | locus YER015W, strain faa2, active compounds read low 0.988 | locus YER016W, strain bim1, active compounds read low 0.978 | locus YER111C, strain swi4, active compounds read low 0.963 | locus YER155C, strain BEM2 (second series), active compounds read low 1.01 | locus YFR010W, strain ubp6, active compounds read low 0.978 | locus YGL167C, strain pmr1, active compounds read low 0.952 | locus YGL173C, strain kem1, active compounds read low 0.984 | locus YGL227W, strain vid30, active compounds read low 0.978 | locus YGL240W, strain doc1, active compounds read low 1.02 | locus YGL253W, strain hxk2, active compounds read low 0.968 | locus YHR013C, strain ard1, active compounds read low 0.958 | locus YHR027C, strain rpn1, active compounds read low 0.971 | [1] 0.947 | locus YHR079C, strain IRE1, active compounds read low 0.974 | locus YHR142W, strain chs7, active compounds read low 0.96 | locus YJL092W, strain hpr5, active compounds read low 0.961 | locus YJL095W, strain BCK1 (second series), active compounds read low 0.983 | locus YJL095W, strain BCK1, active compounds read low 0.989 | locus YJL115W, strain asf1, active compounds read low 0.958 | locus YJL129C, strain trk1, active compounds read low 0.955 | locus YJL154C, strain vps35, active compounds read low 0.972 | locus YJL164C, strain tpk1, active compounds read low 0.97 | locus YJL166W, strain qcr8, active compounds read low 0.994 | locus YJL187C, strain SWE1, active compounds read low 0.992 | locus YJR066W, strain TOR1, active compounds read low 0.928 | locus YKL160W, strain elf1, active compounds read low 0.967 | locus YKR026C, strain gcn3, active compounds read low 0.972 | locus YKR091W, strain srl3, active compounds read low 0.97 | locus YLL001W, strain dnm1, active compounds read low 0.981 | locus YLL026W, active compounds read low 0.978 | locus YLL041C, strain sdh2, active compounds read low 0.953 | locus YLR027C, strain aat2, active compounds read low 0.993 | locus YLR113W, strain HOG1, active compounds read low 0.991 | locus YLR221C, strain rsa3, active compounds read low 0.997 | locus YLR258W, strain gsy2, active compounds read low 0.969 | locus YLR262C, strain YPT6 (second series), active compounds read low 1.02 | locus YLR320W, strain mms22, active compounds read low 1.01 | locus YLR342W, strain FKS1, active compounds read low 0.988 | locus YLR357W, strain rsc2, active compounds read low 0.952 | locus YLR370C, strain arc18, active compounds read low 0.963 | locus YLR384C, strain iki3, active compounds read low 1 | locus YML120C, strain ndi1, active compounds read low 0.974 | locus YMR058W, strain fet3, active compounds read low 0.972 | locus YMR125W, strain sto1, active compounds read low 0.945 | locus YMR129W, active compounds read low 0.972 | locus YMR205C, strain PFK2, active compounds read low 0.977 | locus YMR231W, strain pep5, active compounds read low 0.983 | locus YNL071W, strain lat1, active compounds read low 0.981 | locus YNL183C, strain NPR1, active compounds read low 0.954 | locus YNL209W, strain ssb2, active compounds read low 0.983 | locus YNL248C, strain rpa49, active compounds read low 0.996 | locus YNL322C, strain KRE1 (second series), active compounds read low 0.97 | locus YNR049C, strain mso1, active compounds read low 0.962 | locus YOR001W, strain rrp6, active compounds read low 0.983 | locus YOR070C, strain gyp1, active compounds read low 0.989 | locus YOR080W, strain dia2, active compounds read low 0.979 | locus YOR083W, strain WHI5, active compounds read low 0.98 | locus YOR106W, strain vam3, active compounds read low 0.957 | locus YOR231W, strain MKK1, active compounds read low 0.982 | locus YOR265W, strain rbl2, active compounds read low 0.968 | locus YOR270C, strain vph1, active compounds read low 0.983 | locus YOR290C, strain snf2, active compounds read low 0.943 | locus YPL051W, strain arl3, active compounds read low 1.01 | locus YPL078C, strain atp4, active compounds read low 0.951 | locus YPL106C, strain sse1, active compounds read low 0.982 | locus YPL240C, strain hsp82, active compounds read low 0.98 | locus YPL256C, strain CLN2, active compounds read low 0.951

O=C(COC(=O)c1ccccc1Nc1cccc(F)c1)c1ccccc1
inactive: locus YAL013W, strain DEP1, active compounds read low 0.98 | locus YBR229C, strain ROT2, active compounds read low 0.994 | locus YDL101C, strain DUN1, active compounds read low 1.01 | locus YDL134C, strain PPH21, active compounds read low 0.997 | locus YDR150W, strain NUM1, active compounds read low 1.01 | locus YEL061C, strain CIN8, active compounds read low 0.989 | locus YGR078C, strain PAC10, active compounds read low 0.982 | [1] 0.93 | locus YHR087W, strain rtc3, active compounds read low 1 | locus YJR043C, strain POL32, active compounds read low 0.986 | locus YJR075W, strain HOC1, active compounds read low 1.03 | locus YKL190W, strain CNB1, active compounds read low 0.989 | locus YLR039C, strain RIC1, active compounds read low 1.01 | locus YLR058C, strain SHM2 (second series), active compounds read low 0.989 | locus YLR085C, strain ARP6, active compounds read low 0.916 | locus YLR262C, strain YPT6, active compounds read low 1.02 | locus YML094W, strain GIM5, active compounds read low 0.996 | locus YMR219W, strain ESC1, active compounds read low 0.997 | locus YMR263W, strain SAP30, active compounds read low 0.997 | locus YMR307W, strain GAS1, active compounds read low 0.882 | locus YNL128W, strain TEP1, active compounds read low 0.987 | locus YNL153C, strain GIM3, active compounds read low 0.99 | locus YNL298W, strain CLA4 (second series), active compounds read low 0.97 | locus YNL322C, strain KRE1, active compounds read low 0.981 | locus YNR030W, strain Alg12, active compounds read low 0.978 | locus YPL055C, strain LGE1, active compounds read low 1.01 | locus YPL241C, strain CIN2, active compounds read low 0.96 | locus YPR135W, strain CTF4, active compounds read low 1.01
